# Many of the other results were omitted from the sample, so hits are more common in it than they were.
# Pf Dd2 growth: qHTS Primary assay for Inhibitors of Plasmodium falciparum Dd2 growth in vitro. P. falciparum Dd2 growth, SYBR Green, 72 h. Potency, µM (highest dose often 28.9 µM), inactives show at the top dose activity, negative = inhibition, actives largely listed as inhibitors. actives 4.3% (n = 120,000); active = well fitted inhibition curve with a large enough effect;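 also: plate controls were DMSO vehicle for no effect and reference drug for full effect; nearly all actives have a fitted effect of over 65% in size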
#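 Readout: SYBR Green fluorescence, 485 nm excitation, 535 nm emission, after ~16 h lysis at 37C. Before that, Dd2-infected red cells (2.5% hematocrit) grew 72 h with compound, 29 uM top final concentration.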
# * = called active by the depositor; i = inactive; [ ] = dose if it differs, or a comment. Potency is read from the fitted curve at half-maximal effect.
SMILES,Pf Dd2 growth
O=C(Cn1nc2c(cc1=O)CCCC2)N1CCOCC1,12.3%
CC[C@@H](NC(=O)Cc1[nH]nc2ccccc12)C1CC(O)C1 (stereo partly drawn),-4.3%
Cc1cc(C(=O)N2CCC(n3c(C)cnc3C3CCC3)CC2)nn1C,2.9%
CCOC(=O)c1cnc2c(C)c(Cl)ccc2c1Nc1ccc(C)cc1C,-23.4%
CCc1ccc(C(=O)N2CCC(Oc3ccc(C(=O)N(C)C)cn3)CC2)cc1,-15.8%
CS(=O)(=O)N1CCC(CC(=O)Nc2ccccc2)C1 (stereo not drawn),i
CCc1nc(-c2c3n(c(=O)n(CC(=O)NC(C)(C)C)c2=O)CCCC3)no1,37.9%
CCOc1ccc(C2NC(=O)N(CC(=O)N3CCCC3)C3=C2C(=O)OC3)cc1 (stereo not drawn),-5.0%
Cc1ccc2c(=O)cc(C(=O)Nc3sc4c(c3C(=O)NCc3ccco3)CCC4)oc2c1C,38.3%
CC(C)NC(=O)C1(c2ccc(NC(=O)C(C)C)cc2)CCCCC1,5.4%
Cc1ccc(N2C(=O)N(Cc3cc(=O)n4ccccc4n3)c3ccccc3S2(=O)=O)cc1Cl,10µM*
CC1(C)C(=O)N(CC(=O)Nc2ccc(Cl)cc2)c2ccccc21,12.7%
O=C(c1c[nH]c2ncccc12)N1CCOCC1,12.9%[44.1 µM]
CCOc1ccc(/C=C/C(=O)Nc2ccc3nc(N(CC)CC)cc(C)c3c2)cc1OC,1µM*
Cc1csc(S(=O)(=O)N2CC[C@@H]3[C@@H](CCC(=O)N3CCN)C2)c1,-6.4%
Cc1cccc(CNc2ccc3nnc(C)n3n2)c1,i
O=C(CN1C(=O)COc2ccc(C(=O)COc3ccccc3F)cc21)Nc1ccc(F)cc1,i
CCOc1ccc(CC(=O)N2CCC(n3cc(-c4nc(C5CC5)no4)nn3)C2)cc1 (stereo not drawn),i
Cc1ccc(-n2nc(C)c([C@@H]3C=C[C@@H](NS(=O)(=O)c4cccs4)C3)c2C)cc1Cl,11.2µM*
COc1ccc(-c2noc(-c3nnn(-c4ccc(C(C)C)cc4)c3C)n2)cc1OC,8.91µM*
O=C(Cc1ccccc1)Nc1sc2c(c1C(=O)Nc1ccccc1Cl)CCC2,i
O=C1NCCCCCCN(Cc2cccc(F)c2)[C@H]2C[C@H](C(=O)N3CCc4ccccc4C3)C[C@@H]12,3.55µM*
CCOc1ccc(C2c3[nH]c4ccccc4c3CCN2C(=O)CCC2CCCC2)cc1 (stereo not drawn),-10.4%
COCCc1noc(-c2ccccc2OC2CN(C(=O)C(C)C)C2)n1,3.16µM*
COCCNC(=O)c1cc(-c2cccc3[nH]ccc23)cc2ncn(C)c12,-10.4%[44.1 µM]
SMILES,Pf Dd2 growth
CCS(=O)(=O)N1CCCC(CCC(=O)NCc2ccc(OC)cc2OC)C1 (stereo not drawn),-11.5%
COc1ccc(C(=O)NC2CCN(c3cnn(CC4CC4)c(=O)c3)CC2)c(OC)c1,7.94µM*
O=C(NCCCN1CCN(c2ccccc2F)CC1)c1ccc2nc(CCc3ccccc3)oc2c1,11.2µM*
COc1ccc(NC(=O)c2cc3c(C)nn(-c4ccccc4)c3s2)c(OC)c1,i
COc1cc(C(CC(=O)Nc2cccc(C(C)=O)c2)N2Cc3ccccc3C2=O)cc(OC)c1OC (stereo not drawn),10µM*
CCNC(=O)N1CCCC(Cn2c(C3CC3)nc3cccnc32)C1 (stereo not drawn),-17.0%
CS(=O)(=O)N1CCCC(C(=O)NC2CCCC2)CCNC(=O)CC1 (stereo not drawn),23.1%
COC(=O)CNC(=O)c1nc(-c2ccc(Cl)cc2)c2ccccn12,-4.5%[44.1 µM]
COCCNc1ccc2nnc(-c3ccc(C)cn3)n2n1,-19.8%[44.1 µM]
O=C(COc1ccccc1)N1CCCC(c2nc(C3CCOCC3)no2)C1 (stereo not drawn),-7.7%
CCc1ccc(NC(=O)CSc2nc3ccccc3nc2Cc2ccc(C)cc2)cc1,8.1%
CCCn1c(C)cnc1CC1CCN(S(=O)(=O)c2ccc3c(c2)CCC3)C1 (stereo not drawn),1µM*
Cc1ccccc1CC(=O)N1CCC(N2CCCC(C(=O)NC3CC3)C2)CC1 (stereo not drawn),-2.7%
CN1CC(c2ccccc2)CC2(CCN(C(=O)c3ccc(=O)n(C)c3)CC2)C1 (stereo not drawn),-24.2%
O=C(CNC(=O)c1cnccn1)NC1CCCc2c1[nH]c1ccccc21 (stereo not drawn),-3.2%
COC[C@H]1C[C@@H](NC2CCN(C(C)=O)CC2)[C@H](O)[C@@H]1O,19.8%[44.1 µM]
O=C(Cc1cccc(C(F)(F)F)c1)N1CCCc2ncc(C(=O)N3CCC[C@@H]3c3ccc(F)cc3)cc21,-3.8%
CN(Cc1ccccc1)C(=O)C[C@@H]1O[C@H](CNC(=O)c2ccccc2)[C@@H](O)[C@H]1O,0.8%[44.1 µM]
Cc1noc([C@@H]2CN(C(=O)CCC(C)C)C[C@H]2CO)n1,16.8%
Cc1ccc(CN2CC[C@H]3C(=O)NCCCCCCN(Cc4ccncc4)[C@@H]3C2)o1,-13.1%
O=C([C@H]1O[C@H](CCN2C[C@@H]3C[C@H](C2)c2cccc(=O)n2C3)CC[C@@H]1O)N1CCN(c2ccccc2)CC1,i
C=CCOC(=O)C1=C(C)N=C2SC=C(CC(=O)NCc3ccco3)N2C1c1cccc(C)c1 (stereo not drawn),-3.3%
Cc1cc(C(=O)N2C[C@@H](COc3ccccc3)[C@H](C(N)=O)C2)c(C)o1,-2.1%
CCOc1cc(-c2nnc(SCC(=O)NCc3ccc(C)cc3)nc2-c2ccc(OC)c(OCC)c2)ccc1OC,13.0%
O=C(Nc1ccc(Cl)cc1)c1ccc2c(c1)N(Cc1ccccc1)CCS2,4.47µM*
SMILES,Pf Dd2 growth
COc1ccc(CN2CC[C@H](c3nc(C)no3)[C@H](NC(=O)C3CC3)C2)cc1,-14.1%[5.79 µM]
CSc1ccc(-c2nc(CN3CCOCC(CN(C)C)C3)c(C)o2)cc1 (stereo not drawn),-29.8%
COc1ccc(CN2CCOC[C@H]2c2ncc(-c3ccc(C)cc3)[nH]2)cc1,-0.5%[44.1 µM]
CCOCCCNC(=O)[C@H]1CCC[C@H]1NC(=O)c1ccc(OC)nc1,9.6%
COc1ccc(Nc2nc(-c3ccccc3F)nc3ccccc23)cc1OC,i
O=C(Cn1nc2c(cc1=O)CCCC2)NCCc1nc(-c2ccccc2)cs1,-14.2%
CCn1cc(S(=O)(=O)N2CC[C@@H]3COCCN(C)[C@@H]3C2)cn1,20.4%
CCn1nc(CC(C)C)cc1C(=O)N(C)Cc1noc2c1CCCC2,-11.6%
CS(=O)(=O)N1C[C@H]2CCN(C(=O)Cc3c[nH]c4ccccc34)C[C@H]21,17.5%
Cn1cc2c3c(cccc31)CN(C(=O)C1CC1)CC2,-0.7%
Cc1cc(CN(C)c2cc(C3CC(N)C3)nc(N)n2)no1 (stereo not drawn),-5.4%
CCCCOc1ccccc1C1CC(=O)Nc2ccc3ccccc3c21 (stereo not drawn),14.1µM*
COCC(=O)N1CCC(N2C[C@H](O)C[C@H]2C(=O)NCc2cccc(OC)c2)CC1,0.3%
O=C(NC1CCN(c2cc(-c3ccccc3)[nH]n2)CC1)c1ccccc1Cl,-20.3%
COc1ccc(CN2CCC3(CC(c4cccnc4)=NO3)C2)cc1 (stereo not drawn),-8.5%
CCc1noc([C@@H]2CC(F)(F)CN2C(=O)Cc2cccnc2)n1,13.6%
CCc1noc(-c2ccn3c(CNC(=O)c4cc(F)cc(F)c4)nnc3c2)n1,-22.6%
O=C(COc1ccccc1)NC[C@H]1COCc2nc3cc(F)ccc3n21,-0.2%[44.1 µM]
CS(=O)(=O)c1ccc(CN2CC[C@H](c3nc4ncccc4[nH]3)C2)cc1,-23.1%[44.1 µM]
Cc1cc(C)cc(-n2c(SCC(=O)Nc3ccc4c(c3)OCO4)nc3c([nH]c4ccccc43)c2=O)c1,-15.6%
COCCN1C(=O)c2ccccc2C(C(=O)Nc2nnc(C3CC3)s2)C12CCCCC2 (stereo not drawn),7.94µM*

# Assay outcomes (PubChem BioAssay)
